Results from PubChem BioAssay (NCATS).
Results filed as inconclusive are left out. The source made the active and inactive calls. Calls come from the whole dose curve; as a rule, active = well fitted inhibition curve with a large enough effect; inconclusive = small, poorly fitted or top-dose-only effect; inactive = flat fitted curve, though single readings scatter.

The compounds below were run against Tyrosyl-DNA phosphodiesterase 1 (Homo sapiens) (UniProt Q9NUW8) (assay: Confirmation Assay for Inhibitors of Tyrosyl-DNA Phosphodiesterase (TDP1) (AID 489007; note: nearly all actives have a fitted effect of over 40% in size)). Settings: recombinant human TDP1 enzymatic activity, dose-response.
Tyrosyl-DNA phosphodiesterase 1 (Homo sapiens), sequence (Q9NUW8 whole entry, looked up): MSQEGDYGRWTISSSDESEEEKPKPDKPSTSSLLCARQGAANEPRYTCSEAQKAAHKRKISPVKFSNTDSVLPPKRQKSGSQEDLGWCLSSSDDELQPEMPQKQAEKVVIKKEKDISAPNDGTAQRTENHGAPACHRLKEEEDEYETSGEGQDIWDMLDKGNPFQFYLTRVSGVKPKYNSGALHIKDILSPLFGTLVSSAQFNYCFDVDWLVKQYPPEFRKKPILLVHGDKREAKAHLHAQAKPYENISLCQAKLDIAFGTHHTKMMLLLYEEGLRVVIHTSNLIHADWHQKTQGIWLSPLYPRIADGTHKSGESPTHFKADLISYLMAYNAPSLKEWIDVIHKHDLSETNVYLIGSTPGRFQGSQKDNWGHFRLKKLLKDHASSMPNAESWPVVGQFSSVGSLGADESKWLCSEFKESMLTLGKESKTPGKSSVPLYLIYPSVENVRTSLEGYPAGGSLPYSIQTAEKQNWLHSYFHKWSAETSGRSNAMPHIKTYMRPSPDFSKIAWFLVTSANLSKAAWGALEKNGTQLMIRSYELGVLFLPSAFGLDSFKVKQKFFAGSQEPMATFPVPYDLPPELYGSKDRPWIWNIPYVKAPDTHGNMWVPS
Source text: Human tyrosyl-DNA phosphodiesterase I (Tdp1) is a rational anticancer target because this enzyme is involved in the repair of DNA lesions created by the trapping of human DNA topoisomerase I (Top1) following treatment by anticancer agents such as camptothecins. Recombinant Tdp1 was expressed and purified from E. coli in the laboratory (Anthony et al, Nucleic Acids Research, 2007, Vol. 35, 4474-4484). A Tdp1 DNA substrate bearing a 5' biotin and a 3' phospho-tyrosine was obtained by custom synthesis. This oligonucleotidic DNA substrate was subsequently coupled to a fluorescein isothiocyanate (FITC) group via the free amino group present on the phospho-tyrosine. Tdp1 was screened against the NCGC small molecule library using the AlphaScreen (AS) detection method in which a streptavidin donor AS bead is bound at the 5' end and an anti-FITC AS acceptor bead is bound at the 3' end of the DNA oligonucleotidic substrate. In the presence of Tdp1, the enzyme cleaves the tyrosine-FITC group, leaving a 3' end phosphate on the DNA substrate. This cleavage reaction results in a loss of signal in AS.
This BioAssay is a confirmation of followup compounds from primary TDP1 screen (AID:485290)
NIH Molecular Libraries Probe Production Network [MLPCN]
NIH Chemical Genomics Center [NCGC]
Assay Provider: Yves Pommier and Christophe Marchand, National Cancer Institute
Assay Title: qHTS Assay for Inhibitors of Tyrosyl-DNA Phosphodiesterase (TDP1)
[1] 3 ul of buffer is dispensed in columns 3 & 4 as negative control (no enzyme and maximum signal),
[2] 3 ul of enzyme (1 nM final) is dispensed in columns 1,2, 5-48,
[3] 1 ul of substrate (15 nM final) is dispensed throughout the plate,
[4] 1 ul of AS donor/acceptor bead mix (10 ug/ml final) is dispensed throughout the plate
3 ul of Tdp1 enzyme is dispensed to 1536-well Kalypsys black solid bottom plates. Compounds and controls (23 nl) are transferred via Kalypsys Pin Tool. The plates are incubated for 15 min at room temperature, and then 1 ul of substrate is added to start the reaction. After 5 min incubation at room temperature, 1 ul of AS donor/acceptor bead mix is added and the plates are further incubated for 10 min at room temperature. The detection is then performed on a PerkinElmer Envision reader.
Potency is the fitted concentration of half-maximal effect.

Potency, active:
CO/N=C(/C(=O)NC1C(=O)N2C(C(=O)O)=C(COC(N)=O)CSC12)c1ccco1 (stereo not given) 6.31 µM, CC(=O)Nc1ccc2c(COC(=O)CC3Sc4ccccc4NC3=O)cc(=O)oc2c1 (stereo not given) 15.8 µM, Nc1nonc1-c1nc2ccccc2n1CC(=O)N/N=C/c1ccc(-c2cccc(C(=O)O)c2)o1 14.1 µM, Nc1ccc(N)c(C(=O)O)c1 0.199 µM, O=C(CSc1nc2ccccc2[nH]1)NC1CCCC1 14.1 µM, O=C(O)C1C2C=CC(C2)C1C(=O)NCCc1ccncc1 (stereo not given) 100 µM, Cc1nnc(NC(=O)CSc2ccc(-c3ccco3)nn2)s1 14.1 µM, O=C(/C=C/c1c(Cl)nc2ccccn12)N1CCN(c2ccc(F)cc2)CC1 35.5 µM, Cc1ccc(C(=O)O)cc1-c1ccc(/C=C2/NC(=O)N(c3ccccc3)C2=O)o1 7.08 µM, Cc1ccc2nc(-c3ccncc3)cc(C(=O)Nc3ccc(OC(F)F)cc3)c2c1 70.8 µM, O=C(O)c1cc(-c2ccc(/C=C3\NC(=O)N(c4ccccc4)C3=O)o2)ccc1Cl 7.08 µM, CC(=O)NC1=NC(=O)/C(=C/c2cc(C)n(-c3cccc(C(=O)O)c3)c2C)S1 2 µM, COc1ccc(N2Cc3cccc(C(=O)N4CCN(C(=O)c5ccco5)CC4)c3C2=O)cc1 7.08 µM, COc1ccc(N2Cc3cccc(C(=O)O)c3C2=O)cc1 2.51 µM, CCCCC[C@H](O)/C=C/[C@@H]1[C@@H](C/C=C\CCCC(=O)OC)[C@@H](O)C[C@H]1O 25.1 µM, CO/N=C(/C(=O)N[C@H]1C(=O)N2C(C(=O)O)=C(COC(C)=O)CSC12)c1csc(N)n1 (stereo not given in full) 8.91 µM, Cc1nn(-c2ccccc2)c(C)c1S(=O)(=O)O 25.1 µM, CCOc1ccc(N=Cc2c(C)[nH]n(-c3nc4ccccc4[nH]3)c2=O)cc1 31.6 µM, Cc1cc(C=O)c(C)n1-c1ccc(Cl)c(C(=O)O)c1 1.12 µM, Cc1ccc(S(=O)(=O)N(CC(=O)O)Cc2ccco2)cc1 20 µM, Nc1ccc(Nc2ccccc2)c(S(=O)(=O)O)c1 7.94 µM, Cn1nnnc1SCC(=O)Nc1ccccn1 7.08 µM, O=C(O)c1ccc(-c2ccc(/C=C3\NC(=O)N(Cc4ccc(Cl)cc4)C3=O)o2)cc1Cl 3.55 µM, Oc1ccc(/C=N/N2CCOCC2)c(O)c1O 100 µM, CCN(c1ccccc1)S(=O)(=O)c1cc(C(=O)O)ccc1C 12.6 µM, O=C(O)C1C2C=CC(C2)C1C(=O)NCc1cccs1 (stereo not given) 31.6 µM, CS(=O)(=O)C1=NSC2=NC(=O)/C(=C\c3cccn3-c3ccc(Cl)cc3)C(=N)N21 5.01 µM, CC1=N/C(=C/c2ccco2)C(=O)O1 3.55 µM, Cc1ccc(C(=O)O)cc1-c1ccc(/C=C2\SC(=O)N(CC(=O)Nc3ccccc3)C2=O)o1 6.31 µM, CCN(CC)Cc1c(O)c(Cl)cc2c(C)cc(=O)oc12 14.1 µM, CCn1c(SCc2nc3sc(C(=O)O)c(C)c3c(=O)[nH]2)nc2ccccc21 3.16 µM, CCCCNC(=O)COC(=O)c1ccc(Cl)c(S(=O)(=O)N2CCCC2)c1 100 µM, C=CCc1cccc2cc(C(=O)Nc3ccc(S(=O)(=O)Nc4nnc(CC)s4)cc3)c(=O)oc12 15.8 µM, COC(=O)c1cc(NC(=O)c2ccc3c(c2)NC(=O)c2ccccc2S3)cc(C(=O)OC)c1 25.1 µM, Cc1ccc(CNC(=O)c2ccc(-n3cccc3)cc2)cc1 12.6 µM, Cc1ccc(S(=O)(=O)N2CCCCC2)cc1C(=O)Nc1ccc(S(=O)(=O)Nc2ncccn2)cc1 14.1 µM, C=C(C)C(=O)Nc1cccc(C2=NOC3(C2)C[C@H](C(N)=O)N(C(=O)COc2ccc(Cl)cc2)C3)c1 (stereo not given in full) 12.6 µM, O=C(NN1C(=O)C2CC=C(Cl)CC2C1=O)c1ccncc1 (stereo not given) 31.6 µM, COc1ccc2nc(N3CCCCC3)c(C#N)cc2c1 31.6 µM, Cc1ccc(NC(=O)CN2C(=O)N/C(=C/c3cccn3-c3ccc(C(=O)O)cc3)C2=O)cc1 0.282 µM
